Test results published in PubChem BioAssay (NCI).
Compounds without any hit were thinned out: in the full panel of roughly 83,000, 20% have a hit.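 Single-dose data. Exposure time 48 hours. Values below 10 considered active.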 Active and inactive are the calls of the source.

Columns and labels:
Test in all cases: NCI-60 one-dose screen, 48 h (100 = growth as untreated, 0 = no growth, -100 = all killed)
Conditions in all cases: 10 µM unless noted
NCI-H23 lung = system: NCI-H23 lung
NCI-H322M lung = system: NCI-H322M lung
HOP-62 NSCLC = system: HOP-62 NSCLC
NCI-H460 lung = system: NCI-H460 lung
HOP-92 NSCLC = system: HOP-92 NSCLC
NCI-H522 lung = system: NCI-H522 lung
A549/ATCC NSCLC = system: A549/ATCC NSCLC
786-0 renal = system: 786-0 renal
COLO 205 colon = system: COLO 205 colon
DU-145 prostate = system: DU-145 prostate
K-562 leukemia = system: K-562 leukemia
MALME-3M melanoma = system: MALME-3M melanoma
MDA-MB-231 breast = system: MDA-MB-231 breast
RXF 393 renal = system: RXF 393 renal
SF-268 CNS = system: SF-268 CNS
SF-539 CNS = system: SF-539 CNS
UACC-257 melanoma = system: UACC-257 melanoma
M14 melanoma = system: M14 melanoma
HCT-15 colon = system: HCT-15 colon
SF-295 CNS = system: SF-295 CNS

Measured: growth

COC(=O)[C@H]1CCCN1C(=O)[C@H]1CCCN1C(=O)[C@H](Cc1c[nH]c2ccccc12)NC(=S)Nc1cc(C(F)(F)F)cc(C(F)(F)F)c1
inactive: NCI-H23 lung 65.2% | NCI-H322M lung 78.4% | HOP-62 NSCLC 74.5% | NCI-H460 lung 22.1% | HOP-92 NSCLC 88.8% | NCI-H522 lung 68.6% | A549/ATCC NSCLC 35% | 786-0 renal 58.3% | DU-145 prostate 64.6% | K-562 leukemia 34.7% | MALME-3M melanoma 70.5% | RXF 393 renal 64.8% | SF-268 CNS 47.8% | SF-539 CNS 74.3% | UACC-257 melanoma 67.9% | M14 melanoma 56% | HCT-15 colon 70.4%
active: COLO 205 colon -34.8% | MDA-MB-231 breast -38.5%

O=C(NC1CCN(Cc2ccccc2)CC1)c1cc(C(=O)NC2CCN(Cc3ccccc3)CC2)cc(C(=O)NC2CCN(Cc3ccccc3)CC2)c1
inactive: NCI-H23 lung 77.2% | NCI-H322M lung 90.3% | HOP-62 NSCLC 58.7% | NCI-H460 lung 91.8% | HOP-92 NSCLC 54.3% | A549/ATCC NSCLC 39.8% | 786-0 renal 100% | COLO 205 colon 108% | DU-145 prostate 93.4% | K-562 leukemia 64.6% | MALME-3M melanoma 77.9% | MDA-MB-231 breast 90.3% | RXF 393 renal 60.1% | SF-268 CNS 71.4% | SF-539 CNS 90.5% | UACC-257 melanoma 81.2% | M14 melanoma 83.2% | HCT-15 colon 78.2%
active: NCI-H522 lung -67.7%

COC(=O)/C(=C\c1c(-c2ccccc2)[nH]c2ccccc12)S(C)(=O)=O
inactive: NCI-H23 lung 33.9% | NCI-H322M lung 63.8% | HOP-62 NSCLC 38.2% | NCI-H460 lung 12.5% | HOP-92 NSCLC 65.4% | NCI-H522 lung 47.1% | A549/ATCC NSCLC 38.6% | 786-0 renal 38.1% | COLO 205 colon 24.3% | K-562 leukemia 17.2% | MALME-3M melanoma 74.1% | MDA-MB-231 breast 49.7% | SF-268 CNS 26.8% | SF-295 CNS 32% | UACC-257 melanoma 67.4% | M14 melanoma 14.9% | HCT-15 colon 34.5%
active: DU-145 prostate -5.09% | SF-539 CNS 4.74%

CCCC(=O)CC(C)=O.CCCC(=O)CC(C)=O.[Cu]
inactive: NCI-H23 lung 97.3% | NCI-H322M lung 99.5% | HOP-62 NSCLC 94.3% | NCI-H460 lung 107% | HOP-92 NSCLC 96.5% | NCI-H522 lung 91% | A549/ATCC NSCLC 79.4% | 786-0 renal 104% | COLO 205 colon 97.4% | DU-145 prostate 110% | K-562 leukemia 104% | MALME-3M melanoma 89.9% | MDA-MB-231 breast 120% | RXF 393 renal 122% | SF-295 CNS 103% | SF-539 CNS 104% | UACC-257 melanoma 74.9% | M14 melanoma 100% | HCT-15 colon 105%

O=C(CSc1ncccc1C(=O)O)Nc1ccc(Oc2ccccc2)cc1
inactive: NCI-H23 lung 104% | NCI-H322M lung 99% | HOP-62 NSCLC 93.8% | NCI-H460 lung 102% | HOP-92 NSCLC 102% | NCI-H522 lung 105% | A549/ATCC NSCLC 98% | 786-0 renal 99.8% | COLO 205 colon 108% | DU-145 prostate 110% | K-562 leukemia 94.4% | MALME-3M melanoma 99.3% | MDA-MB-231 breast 124% | RXF 393 renal 107% | SF-268 CNS 105% | SF-539 CNS 106% | UACC-257 melanoma 100% | M14 melanoma 98.7% | HCT-15 colon 104%

COc1cc(OC)cc(N2C(=O)N(Cc3ccc(C(C)(C)C)cc3)c3ccccc3S2(=O)=O)c1
inactive: NCI-H23 lung 82.8% | NCI-H322M lung 83.3% | HOP-62 NSCLC 95.2% | NCI-H460 lung 93.9% | HOP-92 NSCLC 56.1% | NCI-H522 lung 76.9% | A549/ATCC NSCLC 93.3% | 786-0 renal 73.7% | COLO 205 colon 83.6% | DU-145 prostate 96.2% | K-562 leukemia 33.3% | MALME-3M melanoma 64% | MDA-MB-231 breast 77.4% | RXF 393 renal 60.2% | SF-268 CNS 89% | SF-539 CNS 87.2% | UACC-257 melanoma 105% | M14 melanoma 85.2% | HCT-15 colon 67.9%

O=C(NN1C(=O)CSC1c1ccc(Cl)cc1)c1[nH]c2ccc(F)cc2c1-c1ccccc1 (configuration not stated)
inactive: NCI-H23 lung 57.8% | NCI-H322M lung 82.1% | HOP-62 NSCLC 78.1% | HOP-92 NSCLC 46.5% | NCI-H522 lung 74.4% | A549/ATCC NSCLC 26.9% | 786-0 renal 65.8% | COLO 205 colon 13.6% | DU-145 prostate 77.2% | K-562 leukemia 28.2% | MALME-3M melanoma 85.2% | MDA-MB-231 breast 63.4% | SF-268 CNS 65.1% | SF-539 CNS 78.8% | UACC-257 melanoma 74.4% | M14 melanoma 57.3% | HCT-15 colon 55.7%
active: NCI-H460 lung 5.13% | SF-295 CNS 8.34%

Nc1ccc(C2c3ccccc3Oc3ccccc32)cc1
inactive: NCI-H23 lung 99.1% | NCI-H322M lung 99.8% | HOP-62 NSCLC 91.8% | NCI-H460 lung 108% | HOP-92 NSCLC 93.4% | NCI-H522 lung 89.4% | A549/ATCC NSCLC 97.7% | 786-0 renal 105% | COLO 205 colon 105% | DU-145 prostate 106% | K-562 leukemia 82.3% | MALME-3M melanoma 106% | MDA-MB-231 breast 104% | SF-268 CNS 102% | SF-295 CNS 89% | SF-539 CNS 111% | UACC-257 melanoma 102% | M14 melanoma 107% | HCT-15 colon 99.2%

COc1ccc(C2Nc3nc(OC)n(C)c(=O)c3N=C3c4ccccc4C(=O)C32)cc1 (configuration not stated)
active: SF-295 CNS 6.96%
inactive: NCI-H23 lung 100% | NCI-H322M lung 106% | HOP-62 NSCLC 91.1% | NCI-H460 lung 97% | HOP-92 NSCLC 81.9% | NCI-H522 lung 94.8% | A549/ATCC NSCLC 106% | 786-0 renal 98.1% | COLO 205 colon 104% | DU-145 prostate 89.2% | K-562 leukemia 83.8% | MALME-3M melanoma 117% | MDA-MB-231 breast 92.2% | SF-268 CNS 81% | SF-539 CNS 89.8% | UACC-257 melanoma 127% | M14 melanoma 92.4% | HCT-15 colon 88.3%

N#C/C(=C\c1c(-c2ccccc2)[nH]c2ccccc12)C(=O)c1ccccc1
inactive: NCI-H23 lung 47.9% | NCI-H322M lung 53.3% | HOP-62 NSCLC 43% | NCI-H460 lung 18.9% | HOP-92 NSCLC 77.5% | NCI-H522 lung 57.1% | A549/ATCC NSCLC 50.2% | 786-0 renal 50.1% | COLO 205 colon 25.6% | DU-145 prostate 31.7% | K-562 leukemia 21.6% | MALME-3M melanoma 70.9% | MDA-MB-231 breast 71.3% | SF-268 CNS 53.6% | SF-295 CNS 37.1% | SF-539 CNS 21.7% | UACC-257 melanoma 61.6% | M14 melanoma 37.6% | HCT-15 colon 42.1%

COc1ccc(C2Nc3ncnc(N)c3N=C3c4ccccc4C(=O)C32)cc1 (configuration not stated)
inactive: NCI-H23 lung 101% | NCI-H322M lung 101% | HOP-62 NSCLC 85.2% | NCI-H460 lung 104% | HOP-92 NSCLC 55.4% | NCI-H522 lung 101% | A549/ATCC NSCLC 96.3% | 786-0 renal 93.5% | COLO 205 colon 93.2% | DU-145 prostate 102% | K-562 leukemia 84.5% | MALME-3M melanoma 101% | MDA-MB-231 breast 97.9% | SF-268 CNS 84% | SF-295 CNS 96.9% | SF-539 CNS 100% | UACC-257 melanoma 102% | M14 melanoma 94.8% | HCT-15 colon 89.4%

CCOC(=O)c1cc2c(n1Cc1cc(OC)c(OC)c(OC)c1)-c1oncc1CCC2
active: NCI-H460 lung 5.74% | NCI-H522 lung 5.14% | COLO 205 colon -39.9% | K-562 leukemia 6.98% | SF-539 CNS -7.45%
inactive: NCI-H23 lung 21.5% | NCI-H322M lung 50.7% | HOP-62 NSCLC 39.8% | HOP-92 NSCLC 129% | A549/ATCC NSCLC 26.7% | 786-0 renal 39.5% | DU-145 prostate 13% | MALME-3M melanoma 43.9% | MDA-MB-231 breast 12.3% | RXF 393 renal 26.9% | SF-268 CNS 46.1% | UACC-257 melanoma 70.7% | M14 melanoma 18% | HCT-15 colon 16.9%

CS(=O)(=O)Nc1ccc(C(=O)NC(C(=O)NO)c2ccc(-c3cccc(F)c3)cc2)cc1 (configuration not stated)
inactive: NCI-H23 lung 45.6% | NCI-H322M lung 53.5% | HOP-62 NSCLC 99.1% | NCI-H460 lung 89.7% | NCI-H522 lung 30% | A549/ATCC NSCLC 103% | 786-0 renal 72.8% | COLO 205 colon 109% | DU-145 prostate 83.5% | K-562 leukemia 90% | MALME-3M melanoma 92% | MDA-MB-231 breast 42.1% | RXF 393 renal 106% | SF-268 CNS 47.3% | SF-295 CNS 93.7% | SF-539 CNS 92.6% | UACC-257 melanoma 101% | M14 melanoma 85.3% | HCT-15 colon 91.5%
active: HOP-92 NSCLC -8.77%

O=c1oc2ccc(F)cc2c(=O)n1-c1ccc(Br)cc1F
inactive: COLO 205 colon 27.7% | DU-145 prostate 14.5% | SF-268 CNS 11.2%
active: NCI-H23 lung 1.49% | NCI-H322M lung 6.65% | HOP-62 NSCLC -0.164% | NCI-H460 lung 4.13% | HOP-92 NSCLC -15.2% | NCI-H522 lung -17.9% | A549/ATCC NSCLC 4.2% | 786-0 renal 2.85% | K-562 leukemia 6.75% | MALME-3M melanoma -23% | MDA-MB-231 breast -22% | RXF 393 renal -0.594% | SF-295 CNS -50.6% | SF-539 CNS 2.6% | UACC-257 melanoma -17.4% | M14 melanoma -2.25% | HCT-15 colon 2.89%

O=Nc1c(O)ccc2ccccc12.O=Nc1c(O)ccc2ccccc12.O=Nc1c([O-])ccc2ccccc12.[Fe+3]
inactive: NCI-H23 lung 87% | NCI-H322M lung 104% | HOP-62 NSCLC 87.6% | NCI-H460 lung 105% | HOP-92 NSCLC 94.5% | NCI-H522 lung 103% | A549/ATCC NSCLC 106% | 786-0 renal 115% | COLO 205 colon 103% | DU-145 prostate 125% | K-562 leukemia 115% | MALME-3M melanoma 95.8% | MDA-MB-231 breast 86.9% | RXF 393 renal 110% | SF-268 CNS 106% | SF-539 CNS 96% | UACC-257 melanoma 110% | M14 melanoma 97.2% | HCT-15 colon 105%
